Screening results as filed in PubChem.
Compounds with a hit are over-represented: about 12% of the library has one in this group of screens.
Shiga toxin inh: Shiga toxin inhibition; 290,000 tested, 9.2% active; Vero cells, Shiga toxin protein synthesis inhibition reporter; AID 2315; inhibition, % at 38.7 µM; in the data active = inhibition mostly above about 28%, no sharp cut-off; inactive = mostly below about 43%
SARS PLP yeast: SARS-CoV PLP inhibition in yeast; Potency, µM (highest dose often 32.9 µM), actives largely listed as activators; 330,000 tested, 0.19% active; AID 485353; S. cerevisiae expressing SARS-CoV PLpro, growth rescue; note: nearly all actives have a fitted effect of over 55% in size
NS1 inh: blocks influenza NS1 protein function. Potency, µM (top dose mostly 46.1 µM). 270,000 tested, 0.4% active; note: actives are rising curves; nearly all actives have a fitted effect of over 50% in size
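A cell-based growth assay was used: compounds that relieve NS1-induced slow growth of budding yeast raise OD600. Assay medium was yeast nitrogen base with ammonium sulphate and -URA supplement, pH 6.0, with 2% galactose.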
Cycloheximide cs: counter-screen for Shiga toxin inhibitors: cycloheximide protein synthesis inhibition; cell reporter, cycloheximide protein synthesis inhibition counterscreen; max response, %; 300,000 tested, 12% active; in the data active = max response mostly above about 13%, no sharp cut-off; inactive = mostly below about 14%; note: read at 38.3 µM for the half of the compounds with a filed dose
Each line names hits and unclear results; the compound was inactive in the other large screens. Unless noted, calls come from the whole dose curve.

Cc1ccc(N=C/C(C(=O)C(F)(F)F)=C(\O)c2ccco2)cc1Cl	Shiga toxin inh 106.2, Cycloheximide cs 59.7
CCOC(=O)C1=C(Cc2ccc(F)cc2)C(=O)c2ccccc2C1=O	none
Cc1ccc(C)n1-c1ccccc1N	Cycloheximide cs 24
CCCN1CCN(C(=S)Nc2ccc([N+](=O)[O-])cc2)CC1	none
O=C(Nc1ccccc1)Nc1nnc(-c2cccs2)s1	Cycloheximide cs 29
CC(=O)n1cc(/C=N/NC(=O)c2ccccc2Cl)c2ccccc21	none
COc1ccc(C(=O)Nc2ccc(F)cc2F)cc1OC	none
COc1cc(/C=N\NC(=O)c2ccc(Cl)cc2)ccc1Oc1ccc([N+](=O)[O-])cn1	none
Cc1nc(Cl)sc1C(=O)Nc1ccc(C(C)(C)C)cc1	Shiga toxin inh 91, Cycloheximide cs 50
O=C(NCC1CCCO1)c1ccc2c3n(nc2c1)-c1ccccc1CO3 (stereo not given)	Shiga toxin inh 54, Cycloheximide cs 52
CC(C)CNC(=O)c1cc(-c2ccc3c(c2)OCO3)on1	Shiga toxin inh 73.7, Cycloheximide cs 38.7
Oc1ccc2ccccc2c1/C=N/Nc1ccccc1	none
CN1CCN(c2nc3c(c(=O)n(C)c(=O)n3C)n2C)CC1	none (no result: Shiga toxin inh, SARS PLP yeast, Cycloheximide cs)
CCOc1ccc(C(C)=O)cc1CSc1nc2nc(C)cc(C)n2n1	none
COc1cc(/C=C(/C(=O)c2cccs2)c2nc3ccccc3[nH]2)cc(OC)c1O	Shiga toxin inh 91, Cycloheximide cs 24
O=C(Cc1nnc(NC(=O)Nc2ccccc2)s1)Nc1ccccc1	none
Cn1nccc1C(=O)N/N=C/c1ccccc1[N+](=O)[O-]	Shiga toxin inh 80, Cycloheximide cs 32
CCOc1ccc(S(=O)(=O)NCCC(=O)NCCOc2ccccc2OC)cc1	none (no result: Shiga toxin inh, NS1 inh, Cycloheximide cs)
CC(C)C(NC(=O)C1CCCCC1)C(=O)Nc1ccncc1 (stereo not given)	none
Cc1nc(N)ncc1-c1ccc2c(c1)OCO2	none
N#CCCN/N=C(\Cc1nc2ccccc2[nH]1)c1ccccc1	none
O=C(Nc1ccccc1)Oc1cccc(Br)c1	Cycloheximide cs 14
CCOc1ccc(Nc2nc(N)c([N+](=O)[O-])c(NCc3ccccc3)n2)cc1	Cycloheximide cs 19
Brc1ccc(/C=N/Nc2ncnc3c2cnn3Cc2ccccc2)cc1	none
CC1(C(=O)OCC(=O)Nc2nc(-c3ccc(F)c(F)c3)cs2)CC1(Cl)Cl (stereo not given)	Shiga toxin inh 54
Cc1ccsc1/C=N/Nc1nc2ccccc2[nH]1	Shiga toxin inh active, Cycloheximide cs 43.5
C/C(=N\NC(=O)c1ccco1)c1ccc(NC(=O)c2ccccc2)cc1	Shiga toxin inh 72, Cycloheximide cs 35 (no result: NS1 inh)
Cc1ccc(-c2cc(C(=O)N3CCCCCC3)no2)cc1	Shiga toxin inh 102, Cycloheximide cs 48
CCC(=O)n1nc(-c2ccccc2)nc1NCc1ccccc1	Shiga toxin inh 71, Cycloheximide cs 23
Fc1ccc(/C=N/c2c(-c3ccc(F)cc3)nc3n2CCS3)cc1	none
O=C(/C=C/c1ccccc1[N+](=O)[O-])N1CCCCC1	Shiga toxin inh 66 (no result: NS1 inh)
Cc1ccc(-c2nc3cccnc3s2)cc1NS(=O)(=O)c1ccc2c(c1)CCCC2	none
CC(Sc1nnnn1C)C(=O)Nc1ccccc1 (stereo not given)	none
COc1ccccc1CCNC(=O)c1cc(COc2cccc(C(F)(F)F)c2)on1	none
CC(CCc1ccccc1)NC(=O)C1CCN(S(=O)(=O)c2ccc(F)cc2)CC1 (stereo not given)	none
N#Cc1cccc(NC(=O)Nc2cccs2)c1	none
N#Cc1cc2c(nc1Cl)CCCC2	none
CC(=O)CC(=O)Nc1ccc(Cl)cn1	none
COc1ccc(C(=O)C2CCN(CC(=O)Nc3ccccc3F)CC2)cc1	none
COc1ccc(CCN(C)C(=O)CCNC(=O)c2ccc(Br)cc2)cc1OC	none
CCCN(CC(=O)Nc1cc(Cl)ccc1Cl)C(=O)c1ccccn1	none (no result: Shiga toxin inh, NS1 inh, Cycloheximide cs)
CCCNc1nc(-c2cc(-c3ccc(Cl)cc3)on2)cc(C(C)C)n1	none
CC(C)(C)n1nc2c(c1NC(=O)c1ccccc1C(F)(F)F)CS(=O)(=O)C2	none
CCOc1ccccc1N1CCN(C(=O)C2=CC=CN3CCS(=O)(=O)N=C23)CC1	none (no result: Shiga toxin inh, NS1 inh, Cycloheximide cs)
CN(CC(=O)Nc1ccccc1Cl)C(=O)COC(=O)c1nc(Cl)c(Cl)c(Cl)c1Cl	Shiga toxin inh 53, Cycloheximide cs 45
CCCc1ccc(-c2cc(C(=O)NN3CCOCC3)c3ccccc3n2)cc1	Cycloheximide cs 20.2
CCc1c(C)nc2cc(-c3ccc(Cl)cc3)[nH]n2c1=O	Shiga toxin inh 34.8, Cycloheximide cs 35.2
O=C(Nc1ccc(F)c([N+](=O)[O-])c1)c1ccc2c(c1)OCCO2	Shiga toxin inh 55, Cycloheximide cs 33
COc1ccc(Cl)cc1-c1nc(SCC(=O)N(C)CCC#N)n[nH]1	none (no result: NS1 inh)
Cc1cc(N2CCOCC2)nc2ccc(NC(=O)CCC(=O)N3CCCCC3)cc12	none
COCCOC(=O)/C(=C\c1cc(C(C)(C)C)c(O)c(C(C)(C)C)c1)C(C)=O	none
Cc1cc2cc(CCNC(=O)c3cccs3)c(=O)[nH]c2cc1C	Shiga toxin inh 54.1, Cycloheximide cs 31.1
COc1ccc(/C(O)=C2/C(=O)C(=O)N(CCN3CCOCC3)C2c2ccccn2)cc1 (stereo not given)	Shiga toxin inh 54, Cycloheximide cs 33
O=C(Nc1ccccc1)Nc1ccc(Br)cc1F	Shiga toxin inh 110, Cycloheximide cs 31
CCOC(=O)Nc1cc(C(=O)OCC)c(C)nc1C	none
O=C(Nc1ccccc1F)c1cc2nc(C(F)F)cc(C(F)F)n2n1	Shiga toxin inh 52, Cycloheximide cs 22
COc1ccc2c(Cl)cc(NC(=S)Nc3ccccc3)nc2c1	none (no result: Shiga toxin inh, SARS PLP yeast, Cycloheximide cs)
COc1ccccc1/C=C(\NC(=O)c1cccc(C)c1)C(=O)Nc1ccccn1	none
COc1ccccc1OCc1cc(C(=O)N(C)CCC2CCCCO2)no1 (stereo not given)	Shiga toxin inh 126.3, Cycloheximide cs 58.6
Brc1ccccc1-c1nnc(COc2ncnc3c2cnn3-c2ccccc2)o1	none
Cc1cc(C)cc(NC(=O)CCc2c(C)nn(-c3ccc(N4CCOCC4)nn3)c2C)c1	SARS PLP yeast inconclusive, Cycloheximide cs 26
COc1ccc(/C=C2/CCc3ccccc3C2=O)cc1CN1CCOCC1	Shiga toxin inh 92, Cycloheximide cs 51
CCc1ccc(-n2c(C)nc3cc(C(=O)NCc4cccnc4)ccc32)cc1	none (no result: NS1 inh)
COc1ccc(C(=O)Nc2cccc(NC(=O)c3cccs3)c2)cc1OC	Shiga toxin inh 23, NS1 inh inconclusive, Cycloheximide cs 20
Cc1cc(C(=O)Nc2ccccc2C(F)(F)F)no1	none
COCCn1c(C)cc(C(=O)COC(=O)c2ccc[nH]c2=O)c1C	none
CN(c1ccccc1)S(=O)(=O)c1ccc(NC(=O)c2ccc(-c3ccccc3)cc2)cc1	none
Cc1nonc1CC(=O)NC1CC(C)(C)Cc2c1cnn2-c1ccc(F)cc1 (stereo not given)	Shiga toxin inh 33, Cycloheximide cs 14
CC(C)CCOc1ccc(C2=NNC(=O)CC2)cc1	Shiga toxin inh 43, Cycloheximide cs 26
CSc1nnc(-c2cc3c(s2)-c2ccccc2CC3)o1	Shiga toxin inh 80, Cycloheximide cs 25
COc1ccc2nc(N=Nc3ccc(N(C)C)cc3)sc2c1	Shiga toxin inh 126, Cycloheximide cs 31
